An excerpt weighted towards active compounds, which were near 27% of everything screened.
PTK2B oligo ant: antagonists of human Pyk2 oligomerization | Q293 cells, Pyk2 FERM NanoBiT luminescence; active compounds read low | z-score (the deposit names both 25 µM and 10 µM) | hit rate 0.83% among 99,000;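 active = Z-score of -3 or lower, scaled per plate to the spread of control and sample wells; inactive = z-score above -3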;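 also: negative z-score means lost luminescence so less FERM oligomerization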
CYP2C19 inhib: human CYP2C19 inhibition; CYP2C19 Supersomes, luciferin-H EGE luminescence, 30 min; inhibition, % at 5 µM; hit rate 21% among 96,000;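 active = CYP2C19 inhibition above a set limit at 5 µM in the primary screen, cut at about 50% in these data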;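 also: plate controls were negative control wells for no effect and 2.5 mM tranylcypromine positive control for full effect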
CYP2C9 act: CYP2C9 (human) activation. activation factor at 5 µM. recombinant CYP2C9, luciferin-H conversion, luminescence; active compounds read high; factor 1 = untreated enzyme, 0 = blocked. P11712. hit rate 1.4% among 96,000;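 active = activation factor of 2 or more for CYP2C9 at a 5 µM dose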;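 also: 0 = sulfaphenazole-blocked wells and 1 = vehicle-only wells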
Cav3 T inh: inhibitors of human Cav3.2 T-type calcium channel; O95180; Cav3.2-expressing cells, Fluo-4 calcium fluorescence FDSS; active compounds read low; B-score at 10 µM; hit rate 4% among 100,000; AID 449739;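 active = single-dose well whose peak fluorescence ratio is a statistical outlier from its plate by either plate-standardised score or position-corrected B-score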
CYP2C19 activ: cytochrome P450 2C19 (human) activation; P33261; recombinant CYP2C19, luciferin-H EGE luminescence; active compounds read high; 0 = fully inhibited enzyme, 1 = untreated enzyme; activation factor at 5 µM; 96,000 tested, under 10 active; AID 1025;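 active = activation factor of at least 2 at 5 µM in the primary screen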;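 also: 0 = wells with 2.5 mM tranylcypromine and 1 = vehicle-only wells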
CYP2C9 inh: human CYP2C9 inhibition; inhibition, % at 5 µM; CYP2C9 Supersomes, luciferin-H conversion, luminescence; hit rate 20% among 96,000; P11712;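 active = blocking of liver enzyme CYP2C9 beyond about 50% at 5 µM, limit read from the data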
Starred values were filed as active, the others as inactive; · = no result given.

SMILES	PTK2B oligo ant	CYP2C19 inhib	CYP2C9 act	Cav3 T inh	CYP2C19 activ	CYP2C9 inh
CCn1c(SCc2nc3ccccc3[nH]2)nnc1-c1ccc(OC)cc1	0.76	81.9*	0.7	0.0293	0.2	26.7
CCc1ccccc1NC(=O)CCN1C(=O)c2ccccc2C1=O	-0.13	32.5	1.1	·	0.7	-12.1
Cc1c(F)cccc1NC(=O)CSCC(=O)Nc1ccccc1	0.96	56.0*	0.4	·	0.4	55.9*
CCS(=O)(=O)N1CCC(C(=O)NCCCN2CCCC2)CC1	0.57	-20.5	1.2	0.523	1.2	-18.8
CCOC(=O)c1ccccc1NC(=O)c1ccc(NS(C)(=O)=O)cc1	-0.75	40.0	0.6	-0.439	0.6	35.6
COc1ccc(OCC(=O)Nc2ccc(S(=O)(=O)Nc3cc(C)nc(C)n3)cc2)cc1	-0.28	13.7	0.9	0.0435	0.9	13.5
O=C(c1ccco1)N1CCN(c2cc(C(F)(F)F)nc3ncnn23)CC1	-0.38	-3.2	1.1	0.0727	1	-5.2
COc1ccccc1-n1cnnc1SCC(=O)NCc1cccs1	0.24	8.3	0.8	0.18	0.9	22.4
CC(C)NC(=O)c1onc(CSc2ccc(F)c(F)c2)c1C(=O)O	·	22.8	0.2	0.175	0.8	76.2*
Cc1cccc(N2CCN(C(=O)c3ccncc3)CC2C)c1 (centres undefined)	0.05	100.0*	0.5	1.11	0	49.1
COc1cc2nc(N(C)CCCNC(=O)C3CCCO3)nc(N)c2cc1OC (centres undefined)	·	·	·	0.944	·	·
COc1ccccc1NC(=O)N1CCN(c2ncccn2)CC1	0.08	41.8	2.4*	-0.0314	0.6	-141.1
CCCC/C=C/C(NC(=O)c1ccc(C(=O)OC)cc1)c1ccccc1 (centres undefined)	·	·	·	-0.63	·	·
CCOC(=O)C1CCN(S(=O)(=O)c2cccc3nonc23)CC1	0.17	72.3*	0.1	-1.69	0.3	87.6*
C[C@@H]1CC=C[C@H]2[C@H]1C(=O)N(Cc1ccccc1)[C@H]2c1ccc(/C=C/c2ccccc2)cc1F	·	·	·	-1.27	·	·
COc1ccc(-n2c(N)c(C(=O)NCC3CCCO3)c3nc4ccccc4nc32)c(OC)c1 (centres undefined)	-1.45	26.7	0.4	-8.01*	0.7	55.3*
c1ccc2c(c1)OCC(c1nnc3sc(-c4cnccn4)nn13)O2 (centres undefined)	0.53	20.6	1	0.832	0.8	-4.2
O=C(Nc1cc(C(F)(F)F)ccc1-n1cncn1)c1ccc(-c2ccccc2)cc1	-1.08	57.9*	0.1	0.193	0.4	94.1*
Nc1nc(SCC(=O)Nc2ccccc2-c2ccccc2)n[nH]1	-0.64	42.0	0.7	0.598	0.6	25.1
CC(=O)Nc1ccc(S(=O)(=O)NCCC(=O)OCCN2C(=O)c3ccccc3C2=O)cc1	0.46	69.8*	0.1	0.757	0.3	93.1*
CC1(C(=O)NC2CCCCCCC2)CC1(Cl)Cl (centres undefined)	0.24	26.8	0.9	0.0604	0.7	7.7
COc1ccc(C(NC(N)=O)c2ccccc2)cc1 (centres undefined)	-0.14	43.1	0.7	-0.0471	0.6	26.0
CCN(CC(=O)NC)S(=O)(=O)c1ccc(Br)cc1	-0.41	52.3*	1.3	0.804	0.5	-26.5
COc1ccc(C(=O)NCCc2nnc(SCC(=O)Nc3ccc(Br)cc3)n2C)cc1	1.89	21.0	0.3	0.208	0.8	65.3*
CCN(CC)C(=O)Cc1cc(C(=O)O)c2ccccc2n1	1.23	0.1	1.1	0.0239	1	-13.3
SMILES	PTK2B oligo ant	CYP2C19 inhib	CYP2C9 act	Cav3 T inh	CYP2C19 activ	CYP2C9 inh
O=C1NCCCC1C(=O)N/N=C/c1ccccc1 (centres undefined)	1.91	-6.4	1.1	0.102	1.1	-12.7
Cn1nc(C(F)(F)F)c(C(=O)Nc2ccc(F)cc2F)c1Sc1cccc(C(F)(F)F)c1	-0.74	87.4*	0.4	·	0.1	60.1*
Cc1cccc(-c2nnc3sc(-c4ccccc4C)nn23)c1	-1.78	88.7*	0.2	-1.43	0.1	81.0*
CCc1cc2c(NCc3ccco3)ncnc2s1	0.68	50.0*	0.6	0.124	0.5	41.0
Cc1ccc(S(=O)(=O)N2c3ccccc3NC(=O)C2CC(=O)Nc2ccccc2)cc1 (centres undefined)	0.24	56.9*	0.1	·	0.4	88.6*
CCCc1ccc(Oc2cc(N3CCOCC3)nc(-c3ccccc3)n2)cc1	0.12	·	·	-2.47	·	·

Screening data from PubChem BioAssay.
